What all share (test): NCI-60 one-dose screen, 48 h (100 = growth as untreated, 0 = no growth, -100 = all killed)
Assay [1] deals with NCI-H23 lung. As to conditions: 10 µM.
Assay [2] concerns NCI-H226 lung. Particulars: 10 µM.
The test system of assay [3] is NCI-H322M lung. As to conditions: 10 µM.
Assay [4] concerns HOP-62 NSCLC. As to conditions: 10 µM.
For assay [5], the system named is NCI-H460 lung. Particulars: 10 µM.
Assay [6] deals with HOP-92 NSCLC. Particulars: 10 µM.
Assay [7] relates to NCI-H522 lung. Particulars: 10 µM.
For assay [8], the system named is A549/ATCC NSCLC. As to conditions: 10 µM.
The test system of assay [9] is 786-0 renal. Particulars: 10 µM.
For assay [10], the system named is COLO 205 colon. As to conditions: 10 µM.
For assay [11], the system named is DU-145 prostate. Particulars: 10 µM.
Assay [12] concerns K-562 leukemia. Particulars: 10 µM.
The subject of assay [13] is MALME-3M melanoma. Particulars: 10 µM.
The subject of assay [14] is MDA-MB-231 breast. As to conditions: 10 µM.
In assay [15] the test system is RXF 393 renal. Particulars: 10 µM.
Assay [16] has as its system SF-268 CNS. Particulars: 10 µM.
Assay [17] concerns SF-295 CNS. As to conditions: 10 µM.
For assay [18], the system named is SF-539 CNS. As to conditions: 10 µM.
Assay [19] relates to UACC-257 melanoma. Particulars: 10 µM.
Assay [20] relates to M14 melanoma. Particulars: 10 µM unless noted.

This is part of a sample that, as a whole, favours compounds with a hit. Of some 83,000 tested, about 20% had one in any assay.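 Growth was measured after 48 h exposure to one concentration of compound in 96-well plates. Values under 10 count as active.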 Unmarked numbers belong to inactive results. Calls of active or inactive are those of the source.

With `COc1ccc2oc(-c3ccc(Cl)cc3)c(N3CCN(C)CC3)c2c1`, the growth is 73.6% in assay [1]; 91% in assay [2]; 113% in [3]; 51.9% in assay [4]; -62.6% (active) in [5]; -17.1% (active) in assay [6]. Further, the growth in assay [7] is -78.2% (active); in assay [8], 39.6%; in assay [9], 27.2%; in [10] it was -72.5% (active); in [11] it was 24.3%; in assay [12], -24.7% (active). For the same molecule, the growth in assay [13] is 121%; in assay [14], 0.119% (active); in assay [15] it was 28%; in assay [16] it was 37.2%; in assay [17] it was -54.5% (active); in assay [18] it was -6.28% (active). The growth in assay [19] is 22%; in assay [20], -66% (active).
With `COc1cccc(C(c2cc3c(cc2O)OCO3)N2CCOCC2)c1OC` (stereo not drawn), the growth in [1] is 109%; in [2], 99.6%; in assay [3], 101%; in assay [4], 101%; in [5] it was 104%; in [6], 99.6%. For the same molecule, the growth in [7] is 94.8%; in assay [8], 99.9%; in assay [9] it was 101%; in assay [11] it was 109%; in assay [12], 95.8%; in assay [13], 99.2%. Further, the growth in assay [14] is 97.7%; in assay [15] it was 103%; in assay [16] it was 95.8%; in assay [17], 99.7%; in assay [18] it was 96.5%; in assay [19] it was 98.4%. Further, the growth in assay [20] is 104%.
With `Cc1cc(O)c2c(c1O)C(=O)C13C(=C2O)C(=O)C2C(O)C1C1C(O)C3C(=O)C3=C(O)c4c(O)cc(C)c(O)c4C(=O)C321` (stereo not drawn), the growth in assay [1] was 32.3%; in [2], -2.71% (active); in [3], 19.4%; in assay [4] it was 3.99% (active); in [6] it was -18.2% (active); in assay [7], 5.74% (active). Moreover, the growth is -11.4% (active) in assay [8]; -33.2% (active) in assay [9]; -6.49% (active) in assay [11]; 9.5% (active) in assay [12]; -2.77% (active) in [13]; 13.6% in assay [14]. Also, the growth in [15] was -13.7% (active); in [16], 10.6%; in [17], -30.2% (active); in assay [18], -47.2% (active); in [19], 8.71% (active).
Consider `Cc1cc(N=C2C=CC(=[N+](C)C)C=C2)c(N)cc1N`, for which the growth is 78.2% in assay [1]; 97.9% in [2]; 93.7% in assay [3]; 101% in assay [4]; 97.3% in assay [6]; 77.7% in assay [7]. The growth is 84.6% in assay [8]; 96% in assay [9]; 104% in assay [11]; 57.3% in assay [12]; 106% in assay [13]; 65.2% in assay [14]. For the same molecule, the growth in assay [15] is 96.3%; in assay [16], 97.9%; in assay [17], 90.8%; in [18], 89.3%; in assay [19] it was 103%; in [20], 107%.
For the molecule `CN(CC(=O)O)c1ccc(/C=C/c2ccnc3ccccc23)cc1`, the growth is 99% in assay [1]; 60.8% in assay [2]; 98.7% in assay [3]; 83.5% in assay [4]; 46.2% in [6]; 78.1% in [7]. The growth in [8] was 74.3%; in assay [9], 95.8%; in assay [11] it was 97.7%; in assay [12] it was 50.5%; in [13], 99.2%; in assay [14] it was 66.8%. Further, the growth in assay [15] was 111%; in [16] it was 90.1%; in assay [17], 92.2%; in [18], 90.3%; in assay [19] it was 86.9%; in [20] it was 90.3%.
For the molecule `CN(C)c1ccc(/C=C/c2ccnc3ccccc23)cc1N`, the growth in [1] was 48.8%; in assay [2], 53%; in assay [3], 85.1%; in [4] it was 77.2%; in [6], -3.62% (active); in [7] it was 56.6%. The growth in assay [8] is 72.6%; in assay [9], 85.6%; in assay [11], 83.5%; in [12] it was 31.1%; in assay [13], 68%; in assay [14] it was 46.1%. Moreover, the growth in [15] was 80.9%; in assay [16], 87.4%; in assay [17] it was 74.8%; in assay [18] it was 76.9%; in [19], 58.7%; in [20], 73.9%.
Regarding `O=S(=O)(c1cc(Cl)ccc1O)c1cc(Cl)ccc1O`, the growth in [1] was 84.6%; in [2], 78.1%; in assay [3] it was 106%; in assay [4], 83.7%; in assay [6] it was 6.03% (active); in assay [7] it was 63.9%. The growth was 81.3% in [8]; 86.7% in [9]; 100% in assay [11]; 62.1% in assay [12]; 95.7% in assay [13]; 95.4% in [14]. Further, the growth in assay [15] is 102%; in assay [16] it was 88.2%; in [17], 85.2%; in assay [18], 86.6%; in assay [19], 35.1%; in assay [20] it was 75.8%.
